Bioassay records from PubChem.
An excerpt weighted towards active compounds, which were near 3.9% of everything screened.
TROY NFkB inh = inhibitors of TROY-driven NF-kB signaling, primary screen, Q293 LMP1-TROYcd cells, NF-kB luciferase, uHTS. Q293 LMP1-TROYcd NF-kB luciferase reporter, 4 h. inhibition, % at 10 µM. actives 0.98% (n = 360,000);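 active = compounds whose plate-normalised and pattern-corrected inhibition of the luciferase reporter signal at the single screening dose is 50% or more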
HIF-2a block = HIF-2a reporter inhibitors, primary screen, luminescence, 786-0 RCC cells | 786-0 RCC cells HIF-2a reporter, luciferase luminescence, overnight | inhibition, % at 18.8 µM | actives 0.72% (n = 360,000) | AID 624352, 2012;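 active = inhibition of the luminescence signal of 40% or more relative to plate controls, in a single-dose primary screen at 18.75 µM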
Peg3 promoter = Peg3 promoter-driven luciferase inhibitors, primary screen, cell-based, HeLa, luciferase luminescence; HeLa PEG-Prom luciferase reporter, overnight; inhibition, % at 20 µM; actives 1.7% (n = 360,000); AID 588405, 2011;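 active = inhibition of at least 50% at 20 µM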
CF NFkB inh = inhibitors of PAF-induced NF-kB signaling, primary screen, cell-based, GFP fluorescence, uHTS; KKLEB NF-kB-GFP reporter, GFP fluorescence overnight; AID 588850, 2011; inhibition, % at 5 µM; actives 0.86% (n = 360,000);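 active = at least 50% inhibition at 5 µM, scaled per plate between neutral and stimulator controls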;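 note: PAF is a Pseudomonas aeruginosa culture filtrate used as stimulus; plate controls were PAF-stimulated DMSO wells for no effect and unstimulated DMSO wells for full effect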
TWEAK Fn14 block = inhibitors of TWEAK-Fn14 signaling, primary screen, luciferase reporter cells, uHTS; inhibition, % at 10 µM; actives 2% (n = 360,000); TWEAK-stimulated Fn14 reporter cells, luciferase luminescence, 8 h; in the data active = inhibition above about 50%
KKLEB tox = cytotoxicity in KKLEB CF airway cells, primary screen, cytotoxicity control for CF NF-kB inhibitor project, cell-based, uHTS, fluorescence assay plates; KKLEB CF airway cells viability, ATPlite luminescence, overnight; hits give low values; cells stimulated with P. aeruginosa culture filtrate; activity change (cytotoxicity), % at 5 µM; actives 0.36% (n = 360,000); AID 602141, 2011;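 active = corrected activity change at or below -50% at 5 µM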
Mdm2 MdmX conf = retested Mdm2-MdmX interaction blockers, confirmation, cell-based, luminescence, single concentration, set 2; shares compounds with HIF-2a block; SaOS-2 split-luciferase Mdm2/MdmX complementation; inhibition, % at 8 µM; actives 99% (n = 740); AID 504601, 2011;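 active = mean inhibition of the luminescence signal across two replicates at or above 26 percent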
HIF-2a conf = HIF-2a reporter inhibitor retest, confirmation, luminescence, 786-0 RCC cells. shares compounds with HIF-2a block. inhibition, % at 18.8 µM. actives 56% (n = 1,800). HIF-2a luciferase reporter luminescence, overnight. AID 651580, 2012;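 active = mean inhibition across four replicates of at least 40 percent at the single tested concentration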
HIF-1a counter = HIF-1a luciferase reporter signal reduction – MiaPaCa-2 cells, single concentration, counter-screen for HIF-2a inhibitor project, confirmation; inhibition, % at 18.8 µM; actives 72% (n = 1,800); shares compounds with HIF-2a block; MiaPaCa-2 HIF-1a luciferase reporter, desferoxamine, overnight;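 active = mean inhibition of the reporter signal across four replicates at the single tested dose of 50% or more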
The depositor's hits bear a star; x = no result given.

SMILES	TROY NFkB inh	HIF-2a block	Peg3 promoter	CF NFkB inh	TWEAK Fn14 block	KKLEB tox	HIF-2a conf	HIF-1a counter	others
CCOC(=O)C(CC)(CC)C(=O)/C=C/c1ccc(Br)cc1	-9	58*	75*	9	39	-15	26	106*
CC(=O)OCCNc1cc(Sc2nc3ccccc3[nH]2)c2nonc2c1[N+](=O)[O-]	34	95*	113*	63*	46	-16	78*	71*
COc1ccc(-c2nc(SCC(=O)N(CC(C)C)c3c(N)n(Cc4ccccc4)c(=O)[nH]c3=O)n[nH]2)cc1	4	-12	-12	-5	8	6	x	x
CCOc1cc(CNCCc2ccc(S(N)(=O)=O)cc2)ccc1OCc1ccc(Cl)cc1	29	86*	108*	-7	86*	-45	3	102*
C=CS(=O)(=O)c1sc(Cl)c(N2CCOCC2)c1[N+](=O)[O-]	34	66*	106*	31	31	-4	75*	-3
O=C(CCl)Nc1cc2[nH]c(=O)[nH]c2cc1Br	9	-6	88*	-22	-15	-20	x	x	Mdm2 MdmX conf=103*
CCCCC(=O)NC(c1ccc(Cl)cc1Cl)c1ccc2cccnc2c1O (stereo unspecified)	-18	-46	54*	-28	-20	-8	x	x	Mdm2 MdmX conf=85*
CC(C)(C)C(=O)NC(=S)NNC(=O)c1ccncc1	-15	-16	-48	-8	-26	-16	x	x
Cc1ccc(-n2[nH]c(=O)c3cccnc32)cc1	-4	-11	-10	12	8	10	x	x
Cc1cccn2c(=O)c3cc(C(=O)NCCc4ccccc4)c(=N)n(Cc4ccco4)c3nc12	33	93*	31	4	101*	-8	4	83*	Mdm2 MdmX conf=29*
N=c1c2c(n(Cc3ccc(Cl)c(Cl)c3)c3c1CCC3)CCCC2	45	25	39	38	48	-17	x	x
CC(C)Sc1cc(N2CCOCC2)nc(-c2ccc(Cl)cc2)n1	x	15	16	6	10	6	x	x
O=C(COC(=O)CCCOc1ccc(Cl)cc1Cl)NCc1ccc(F)cc1	3	52*	7	4	0	0	46*	41
CC(=O)c1cccc(NC(=O)c2noc3c2CCc2ccccc2-3)c1	-32	-295	-256	11	-20	-10	x	x
CN(CC(=O)Nc1ccc(F)cc1)C(=O)CCc1nc2ccccc2c(=O)[nH]1	-2	8	-5	-10	-2	-1	x	x
CSc1nnc(-c2sc3cc(C(F)(F)F)cnc3c2-c2ccccc2)n1C	21	41*	27	16	0	-3	12	55*
COc1cc(C2=NOC(C(=O)Nc3cccnc3)C2)cc(OC)c1OC (stereo unspecified)	4	19	16	2	4	4	x	x
Cc1cn(-c2cc(C(=O)Nc3ccc(C)c(NC(=O)N4CCNC4=O)c3)cc(C(F)(F)F)c2)cn1	7	9	8	32	-19	-9	x	x
CN1CCN(C(=O)/C(=C/c2cccnc2)NC(=O)c2cccc(Br)c2)CC1	-17	7	12	0	-3	-3	x	x
C(=N\n1cnnc1)/C1CCCCC1	-2	7	14	-13	16	-1	x	x
CCOC(=O)C(C)(C)N(Cc1ccccc1C)S(=O)(=O)c1ccc(Cl)c([N+](=O)[O-])c1	-5	40*	100*	2	26	-1	21	42
CCOC(=O)c1cc(-c2ccccc2)sc1NC(=O)C(C)N1C(=O)NC(C)(c2ccc(Cl)cc2)C1=O (stereo unspecified)	2	4	0	16	-1	2	x	x
CN(C)CC(CCC(CN(C)C)C(O)(c1ccccc1)c1ccccc1)C(O)(c1ccccc1)c1ccccc1 (stereo unspecified)	x	x	x	x	x	x	x	x	Mdm2 MdmX conf=103*
COc1cc(CNC2CCCC2)cc(Cl)c1OCc1ccccc1Cl	-9	82*	94*	11	-65	-23	7	107*
COc1ccccc1CNC(=O)Cn1cnc2ccccc2c1=O	-22	1	-8	-3	-13	3	x	x
SMILES	TROY NFkB inh	HIF-2a block	Peg3 promoter	CF NFkB inh	TWEAK Fn14 block	KKLEB tox	HIF-2a conf	HIF-1a counter	others
Cc1cc(NC(=O)c2ccccc2)c(Cl)cc1N	0	69*	-31	-8	28	5	84*	59*
CCCCOC(=O)C1=C(C)NC(=O)NC1c1ccc2c(c1)OCO2 (stereo unspecified)	7	14	9	-6	-36	3	x	x
Brc1ccccc1/C=N/N1CCCCC1	-36	45*	0	-19	3	12	-19	-7
Cc1ccc(CSc2nnc(-c3ccncc3)n2C)cc1	4	-6	2	-1	-5	-5	x	x
CCS(=O)(=O)c1ncc(Cl)c(C(=O)Nc2ccc(C)cc2)n1	67*	92*	101*	92*	90*	-86*	97*	72*	Mdm2 MdmX conf=101*
Cc1cc2ccccn2c1C(=O)c1ccc(N/N=C/c2ccc(C(=O)O)cc2)c([N+](=O)[O-])c1	35	3	22	41	49	-23	x	x
Cc1cc(=O)[nH]c(SCc2cccc3ccccc23)n1	19	28	-2	-3	-6	-10	x	x
COCCCNC(=O)c1ccc(-n2nc(C(F)(F)F)cc2-c2cccs2)cc1	7	49*	40	44	5	-10	34	41
COC(=O)c1ccc2c(c1)C(C)(C)C(/C=C/c1ccc(OC)c(OC)c1OC)=[N+]2C	-9	95*	107*	-15	32	-8	88*	107*	Mdm2 MdmX conf=103*
CCOC(=O)c1c(CSC(=N)N)n(-c2ccc(Br)cc2)c2cc(Br)c(OC(C)=O)cc12	5	4	-1	-10	-22	16	x	x
CCc1ccc(C(=O)Cn2ncc(Cl)c(Cl)c2=O)cc1	11	96*	31	84*	79*	-68*	-19	104*	Mdm2 MdmX conf=103*
